In PubChem BioAssay AID1776 (NMMLSC, 2009):
The campaign covered roughly 190,000 compounds. About 490 (0.26%) were called active. The full list was thinned out, with actives kept by preference. A number with no mark means an inactive call. Cut-off read from the data, not from the text of the source: active = fluorescence above about 89; inactive = the rest.

Assay: compound fluorescence on glutathione beads, profiling panel, artefact control, biophysical, 488/530 nm, flow cytometry (AID 1776);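 note: glutathione beads carrying GST-tagged Bcl family fusion proteins plus one bare bead set; values are compound well signal with DMSO vehicle wells as background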
Conditions: GSH beads flow cytometry, compound fluorescence 488/530 nm; at 10 µM; hits give high values

| Compound | fluorescence (KMESF) |
| --- | --- |
| O=C(COC(=O)c1ccc(Cl)nc1)NCc1cccs1 | 24 |
| CCC(C)c1ccc(NC(=S)NCc2ccccn2)cc1 (stereo not given) | 13 |
| Cc1ccccc1CC1(CO)CCCN(Cc2ccc3c(c2)OCCO3)C1 (stereo not given) | 18 |
| COc1ccc(C)cc1S(=O)(=O)N(CC(=O)Nc1cccc([N+](=O)[O-])c1)c1ccc(C)cc1 | 11 |
| CCOC(=O)CC(=O)CSc1nc(-c2ccccc2)cc(-c2ccc(Cl)cc2)c1C#N | 8 |
| Cc1ccccc1OCC(O)CN1CCN(c2ccccn2)CC1 (stereo not given) | 9 |
| Cc1nn(C)c(C)c1S(=O)(=O)N1CCC(CO)(Cc2ccc(Cl)cc2)CC1 | 23 |
| CC1=C(C)CC(C(=O)NNC(=O)c2csc3c2CCC(C(C)(C)C)C3)C(C(=O)O)C1 (stereo not given) | 10 |
| Cc1ccc(C(=O)NC(C)c2ccccc2)cc1Br (stereo not given) | 15 |
| C=CCNC(=S)NNC(=O)COc1c(Cl)cc(Cl)cc1Cl | 12 |
| COc1ccc(CCNC(=O)CCn2c(=O)c3ccccc3n(CC(=O)NCC3CCCO3)c2=O)cc1OC (stereo not given) | 70 |
| O=C(/C=C\c1ccc2c(c1)OCO2)NC1(C(=O)Nc2ccc3c(c2)OCCO3)CCCCC1 | 7 |
| Cc1ccc(C(C(=O)NCc2ccco2)N(CC2CCCO2)C(=O)Cn2nnc3ccccc32)cc1 (stereo not given) | 37 |
| Cc1cccc(C(=O)OCC(=O)Nc2sc3c(c2C#N)CCC3)c1 | 5 |
| OCCC1CN(Cc2ccccc2-c2ccco2)CCN1Cc1ccsc1 (stereo not given) | 17 |
| CCN(Cc1ccccc1)S(=O)(=O)c1cc(C(=O)O)ccc1OC | 14 |
| CC1CN(C(=S)SCC(=O)c2ccccc2)CC(C)O1 (stereo not given) | 18 |
| CC1CCCCC1NC(=O)CN1CCC(O)(c2ccc3c(c2)OCO3)CC1 (stereo not given) | 15 |
| CNc1ccc(NC(C)=O)cc1[N+](=O)[O-] | 13 |
| CCCCC(NS(=O)(=O)c1ccc(C)cc1)C(=O)Oc1ccc2c3c(c(=O)oc2c1)CCC3 (stereo not given) | 11 |
| Cc1ccc(NS(=O)(=O)c2ccc(C)c(NC(=O)COc3ccc4ccccc4c3)c2)c(C)c1 | 15 |
| Cc1ccc(C(=O)O)cc1NC(=O)c1ccc(Cn2nc(C)c(Cl)c2C)o1 | 15 |

| Compound | fluorescence (KMESF) |
| --- | --- |
| COCCSc1nnc(NC(=O)c2cc(OC)c(OC)cc2[N+](=O)[O-])s1 | 21 |
| CC(=O)Cc1nsc(NC(=O)c2ccc(Cl)cc2Cl)n1 | 10 |
| CCNc1nc(NC(C)C)nc(N2CC(=O)N(CC(=O)OCC)C2=N)n1 | 29 |
| COc1cc(CN2CCN(Cc3ccc(C)cc3)CC2)c([N+](=O)[O-])cc1OC | 14 |
| CC(C)(C)NC(=O)CN(C(=O)c1csnn1)c1ccccc1-c1ccccc1 | 14 |
| O=C(CSc1nnnn1-c1ccc(O)cc1)N1N=C(c2ccc3ccccc3c2)CC1c1ccccc1 (stereo not given) | 16 |
| Cc1nn(-c2ccc([N+](=O)[O-])cc2)c(N)c1-c1ccccc1 | 8 |
| O=C(NCc1nnc(SCC(=O)N2CCCc3ccccc32)o1)c1ccccc1F | 13 |
| Cc1ccc(-c2cn3cc([N+](=O)[O-])ccc3n2)cc1 | 13 |
| COc1ccccc1N(C)S(=O)(=O)c1ccc(Cl)c(C(=O)N2CCC(C(N)=O)CC2)c1 | 11 |
| COc1ccc(/C=C2/SC(=O)N(CCCCCC(=O)Nc3ccccc3C(=O)O)C2=S)cc1 | 9 |
| O=C(Cc1c(F)cccc1Cl)Nc1ncc([N+](=O)[O-])s1 | 18 |
| CCc1nnc(NC(=O)c2cccs2)s1 | 15 |
| COc1ccc(S(=O)(=O)N2CN(CCc3ccc(OC)c(OC)c3)c3nc4ccccc4nc32)cc1 | 15 |
| COc1cccc(Cn2cnc3c([N+](=O)[O-])c(C)c(C)cc32)c1 | 19 |
| COc1cc([N+](=O)[O-])ccc1NC(=O)CN1CCCC1 | 10 |
| O=C(NCc1cccs1)C(=O)NCC1OCCCN1S(=O)(=O)c1ccc(F)cc1 (stereo not given) | 10 |
| O=C(COc1ccc([N+](=O)[O-])cc1)Nc1ccc(N2CCCC2)cc1 | 9 |
| COc1ccc(/C=N/OCC(=O)N(Cc2ccccc2)c2ccccc2C(=O)O)cc1 | 6 |
| Cc1ccccc1Nc1nc(N)nc(CSc2ccccc2)n1 | 11 |
| O=C(Cc1ccc(-c2ccccc2)cc1)NC(c1ccccc1)c1ccccc1 | 10 |
| CC(C)N1CCC(=NNc2ccc([N+](=O)[O-])cc2S(=O)(=O)N2CCOCC2)CC1 | 18 |

| Compound | fluorescence (KMESF) |
| --- | --- |
| Cc1scc(C(=O)NNC(=S)NCC(C)C)c1C | 5 |
| CC1(C)CC(=O)NC=C(c2ccccc2)C1 | 272 (active) |
| COc1cc(NC(=O)c2cc([N+](=O)[O-])ccc2Br)ccc1NC(=O)c1ccco1 | 8 |
| COc1cccc(/C=C(/CC(=O)Nc2ccc(N3CCOCC3)cc2)c2nc3ccccc3s2)c1 | 13 |
| CCOC(=O)c1sc(NC(=O)CSc2nc3c(c(=O)n2-c2ccccc2)SCC3)c(C(=O)OCC)c1C | 16 |
| O=C(CC12CC3CC(CC(C3)C1)C2)NCc1ccco1 | 15 |
| CCCC(CCC(=O)OC)(C(=O)OCC)c1csc(N)n1 (stereo not given) | 262 (active) |
| C#CCCCc1nc2ccccc2c(=O)n1N | 11 |
| OC(COc1cccc2ccccc12)CN1CCN(c2ccccn2)CC1 (stereo not given) | 265 (active) |
| Cc1ccc2[nH]c(C(=O)O)c(NC(=O)c3ccccc3[N+](=O)[O-])c2c1 | 10 |
| COC(=O)C1=C(C)N(C)C(C)=C(C(=O)OC)C1c1cccc(Br)c1 | 266 (active) |
| Cc1ccc(C2NC(C(=O)O)CS2)cc1 (stereo not given) | 11 |
| CCCOCC(O)CC(CC)C(=O)NNC(=S)Nc1ccccc1 (stereo not given) | 13 |
| CCOc1cc(/C=N/NC(=O)OC)ccc1OCCSc1ccc(Cl)cc1 | 13 |
| COc1cc(OC)c(C(=O)N2CCCC2)cc1OC | 10 |
| Cc1cccc(OCC(O)CN2CCN(CCN3C(=O)c4cccc5cccc(c45)C3=O)CC2)c1C (stereo not given) | 13 |
| CC1CN(C(=O)CN2C(=O)NC(C)(c3ccccc3)C2=O)CC(C)O1 (stereo not given) | 263 (active) |
| COc1ccc(COC(=O)N/N=C(\C)CC(=O)Nc2ccc(Cl)cc2)cc1 | 5 |
| O=C(Nc1cc(Cl)cc(Cl)c1)C(NCCCO)c1ccccc1 (stereo not given) | 18 |
| COc1ccccc1OCCC(=O)OCC(=O)NCc1ccccc1 | 16 |
| CCN(CC)Cc1nc2sc(C)c(C)c2c(=O)[nH]1 | 11 |
